# Paper PMC4336329 (PLoS ONE, 2015)
# Out of some 310,000 compounds screened, about 14,000 (4.5%) showed an effect of 50% or more. Effects have a minus sign here. Only a selection was taken, and strong results are over-represented in it overall.
# Target: human ether-à-go-go-related gene (hERG) potassium channel (human, UniProt Q12809)
# Experiment: primary screen, population patch clamp on CHO cells stably expressing hERG; higher = less effect of the substance
# 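Also: peak tail current of the secondary pulse compared with the same well before compound.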
# Chain of human ether-à-go-go-related gene (hERG) potassium channel (Q12809 whole entry, looked up): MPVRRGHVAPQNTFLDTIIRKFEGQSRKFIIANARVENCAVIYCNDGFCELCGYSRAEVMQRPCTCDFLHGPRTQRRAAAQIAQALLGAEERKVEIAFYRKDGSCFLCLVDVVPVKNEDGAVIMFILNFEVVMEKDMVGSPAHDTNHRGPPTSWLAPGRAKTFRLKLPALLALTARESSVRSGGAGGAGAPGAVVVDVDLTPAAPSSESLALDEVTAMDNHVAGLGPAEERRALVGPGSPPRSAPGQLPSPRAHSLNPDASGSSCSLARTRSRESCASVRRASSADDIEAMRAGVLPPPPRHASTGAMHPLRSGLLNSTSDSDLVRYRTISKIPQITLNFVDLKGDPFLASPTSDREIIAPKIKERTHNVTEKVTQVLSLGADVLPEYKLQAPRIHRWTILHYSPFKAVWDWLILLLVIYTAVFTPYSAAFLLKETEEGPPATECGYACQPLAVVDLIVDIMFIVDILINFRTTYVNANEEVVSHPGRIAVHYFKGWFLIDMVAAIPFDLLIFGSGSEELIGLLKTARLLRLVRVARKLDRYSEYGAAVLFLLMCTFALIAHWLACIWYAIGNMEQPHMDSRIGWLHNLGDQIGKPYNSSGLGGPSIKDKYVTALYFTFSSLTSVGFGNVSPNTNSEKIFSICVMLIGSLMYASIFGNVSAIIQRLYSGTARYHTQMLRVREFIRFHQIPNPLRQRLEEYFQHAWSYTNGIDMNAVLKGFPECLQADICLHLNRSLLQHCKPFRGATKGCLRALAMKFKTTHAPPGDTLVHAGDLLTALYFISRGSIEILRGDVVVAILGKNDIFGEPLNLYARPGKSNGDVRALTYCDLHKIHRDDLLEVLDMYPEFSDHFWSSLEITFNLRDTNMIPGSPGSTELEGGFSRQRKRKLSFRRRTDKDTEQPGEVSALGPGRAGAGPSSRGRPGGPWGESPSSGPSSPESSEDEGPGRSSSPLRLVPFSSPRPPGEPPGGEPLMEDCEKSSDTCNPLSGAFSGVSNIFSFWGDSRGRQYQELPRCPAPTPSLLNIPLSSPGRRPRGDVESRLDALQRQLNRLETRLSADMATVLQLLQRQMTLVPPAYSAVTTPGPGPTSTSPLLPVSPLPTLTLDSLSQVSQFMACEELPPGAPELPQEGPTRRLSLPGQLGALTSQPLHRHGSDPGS
row,Compound,"hERG current change (%, negative = inhibition) at 10uM [%]"
1,Cc1ccc2oc(C(=O)NCCC3CCCCO3)c(C)c2c1 (stereo not shown),-11.5
2,Cc1nc2sc(-c3ccccc3)nn2c(=O)c1Br,-1.74
3,O=C1CC(c2ccc(F)cc2)CC(O)=C1C=NCCN1CCN(C(=O)Nc2ccccc2)CC1 (stereo not shown),-67.8
4,O=C1c2ccccc2C(=O)C12OC2c1ccc(Cl)cc1Cl (stereo not shown),4.07
5,Cn1cnc2c1c(=O)n(Cc1ccc(F)cc1Cl)c(=O)n2C,5.82
6,O=C1C2CC=CCC2C(=O)N1c1n[nH]c(Cc2ccccc2)n1 (stereo not shown),2.31
7,Cc1cccc(S(=O)(=O)NCCC(=O)OC(C)C(=O)NC(=O)NC2CCCCC2)c1 (stereo not shown),-20.8
8,O=C(NCCCn1ccnc1)/C(=C\c1ccc(Br)cc1)NC(=O)c1ccccc1,-75.8
9,O=C(C1CCCN(S(=O)(=O)c2ccccc2)C1)N1CCCCCC1 (stereo not shown),-2.74
10,Cc1cccc(C)c1NC(=O)c1ccc(CN2CCc3ccccc3C2)cc1,4.57
11,O=[N+]([O-])c1ccc(Sc2ncc3ccccn23)nc1,-51.6
12,CC(=O)CCn1cnc([N+](=O)[O-])n1,23
13,CCc1cc2c(=O)n(N)c(CCC(=O)O)nc2s1,-8.56
14,CC(NC(=O)c1nn(C)c2c1CS(=O)(=O)c1ccccc1-2)c1ccccc1 (stereo not shown),-13.1
15,CCc1cc2c(=O)n(Cc3ccco3)c(SCC(=O)N3CCCc4ccccc43)nc2s1,-23.4
16,CNC(=O)CSc1nnc(-c2ccncc2)n1Cc1ccccc1,9.26
17,O=C1C2CC=CCC2C(=O)N1c1nc2n(n1)C(c1ccccc1)CC(c1ccccc1)N2 (stereo not shown),-52.6
18,O=C(NCCCn1ccnc1)C1CCCN(S(=O)(=O)c2cc(Cl)ccc2Cl)C1 (stereo not shown),-60.3
19,Cn1c(COc2ccc([N+](=O)[O-])cc2)nnc1SCC(N)=O,1.54
20,Cc1ccccc1CNC(=O)CCC(=O)N1CCOc2ccc(Cl)cc21,-24.2
21,CC/C(=N/NC(=O)CCC(=O)Nc1ccccc1OC)c1ccccc1,-1.67
22,CCN(CC)S(=O)(=O)c1ccc(OC)c(NC(=O)c2cccc([N+](=O)[O-])c2C)c1,-63.8
23,CCOc1ccc2nc(N(CCN(C)C)C(=O)c3ccc4ccccc4c3)sc2c1.Cl,4.67
24,Cc1sc2ncn(CC(=O)NCCCN3CC(C)CC(C)C3)c(=O)c2c1S(=O)(=O)N1CC(C)CC(C)C1 (stereo not shown),-32.1
25,CCN1CCC(N2CCN(c3ccc(F)cc3)CC2)CC1,-5.34
26,COc1ccccc1OCC(=O)Nc1cccc(S(=O)(=O)NC2=NCCCCC2)c1,-4.65
27,CCN(Cc1ccccc1)C(=O)CN1C(=O)COc2ccc(S(=O)(=O)NC3CCCC3)cc21,-54.2
28,COc1ccc(OCc2cc(C(=O)NC(C)Cc3cccnc3)no2)c(Cl)c1 (stereo not shown),-36.3

row,Compound,"hERG current change (%, negative = inhibition) at 10uM [%]"
1,CC(=O)N1CCN(Cc2ccc(Br)s2)CC1,-2.46
2,C=CCOc1ccccc1CN1CCC(Oc2ccc(C(=O)N3CCCC3)cc2)CC1,-41.8
3,COc1ccccc1N(CC(=O)NCCSCc1ccco1)S(=O)(=O)c1ccccc1,-26.6
4,Cc1oc(-c2ccc(Cl)cc2)cc1C(=O)NC1CCN(Cc2ccccc2)CC1,1.09
5,COc1cccc(C(=O)NC(=S)N2CCN(c3ccc(C(F)(F)F)cc3[N+](=O)[O-])CC2)c1,1.6
6,O=C(COc1ccccc1)NCC1(N2CCCCC2)CCCCC1,-30
7,O=C(CN1CCN(C(=O)c2cccc(-n3cnnn3)c2)CC1)Nc1ccccc1Cl,-90.3
8,O=C(CCCCCCN1C(=O)c2ccccc2C1=O)N1CCC(c2ccccc2)C1 (stereo not shown),-39.7
9,CC(C)(CN1CCNCC1)NS(=O)(=O)c1ccc(Cl)cc1,-60.3
10,O=C(COC(=O)c1cnccn1)Nc1ccc(Cl)cc1C(F)(F)F,0.684
11,COc1ccc(N2CC(C(=O)Nc3ccccc3C(=O)NCc3ccco3)CC2=O)cc1 (stereo not shown),-42
12,OC1CCN(c2c3c(nc4cc(-c5ccc(F)cc5)nn24)CCC3)CC1,-7.45
13,COc1ccc(-n2nnnc2/C(=C/N(C)C)C(=O)c2ccccc2)cc1,-4.92
14,O=C(CSCC(=O)N1CCOCC1)Nc1ccccc1,-0.115
15,Cn1ccnc1SCC(=O)c1cc2ccccc2o1,4.65
16,COc1cc(OC)cc(C(=O)NCCCN2CCN(CCCNC(=O)c3cc(OC)cc(OC)c3)CC2)c1,-48.8
17,CN(CCCNC(=O)c1nn(C)c2c1CS(=O)(=O)c1ccccc1-2)Cc1ccccc1,-46.9
18,CCN(CC)CCCN=Cc1c(O)n(Cc2ccccc2)c(=O)c2ccccc12,-76.7
19,Cc1ccc(Oc2ccc(C(=O)NC3CCSC3=O)cn2)cc1 (stereo not shown),12
20,O=C(CN1CCCCC1)Nc1cccc(-n2cnnn2)c1,0.45
21,CSCCC(NS(=O)(=O)c1ccc(C)cc1)C(=O)Nc1ccc(C)cn1 (stereo not shown),2.68
22,O=C(O)C(=O)O.O=C(c1ccccc1)c1ccc(OCCOCCN2CCN(Cc3ccccc3)CC2)cc1,-78.9
23,COc1ccccc1/C=N/NC(=O)c1ccc(CN2C(=O)c3cccc4cccc2c34)cc1,2.35
24,COc1ccc(C(CNC(=O)C2CC2)N(C)C)cc1 (stereo not shown),1.52
25,COc1ccc(CCNC(=O)c2ccccc2OCc2c(C)noc2C)cc1,-26.4
26,COc1ccc(-n2c3c(cc(C(=O)NNc4ccccc4C)c2=O)C(=O)CC(C)(C)C3)cc1,17.7
27,CCCCC1=CC2=CC(=O)C(C)(OC(=O)CC)C(=O)C2=CN1CCc1ccccn1 (stereo not shown),-4.43
